Data: PubChem BioAssay (NCI)
Compounds without any hit were thinned out: in the full panel of roughly 83,000, 20% have a hit.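 Method: cells in 96-well plates; compound added at one concentration; 48 h incubation; percent growth measured; values under 10 scored active.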 Calls of active or inactive are those of the source.

Experiments:
Assay in all cases: NCI-60 one-dose screen, 48 h (100 = growth as untreated, 0 = no growth, -100 = all killed)
Conditions in all cases: 10 µM unless noted
SK-MEL-2 melanoma = system: SK-MEL-2 melanoma
EKVX NSCLC = system: EKVX NSCLC
SN12C renal = system: SN12C renal
UO-31 renal = system: UO-31 renal
TK-10 renal = system: TK-10 renal
ACHN renal = system: ACHN renal
CAKI-1 renal = system: CAKI-1 renal
A498 renal = system: A498 renal
CCRF-CEM leukemia = system: CCRF-CEM leukemia
MOLT-4 leukemia = system: MOLT-4 leukemia

Structure (SMILES): CN1C(=O)/C(=C\c2c(Cl)cccc2Cl)c2ccccc21
- growth (SK-MEL-2 melanoma): 97.7% (inactive)
- growth (EKVX NSCLC): 87.6% (inactive)
- growth (SN12C renal): 94.8% (inactive)
- growth (UO-31 renal): 75.4% (inactive)
- growth (TK-10 renal): 89.4% (inactive)
- growth (ACHN renal): 97.2% (inactive)
- growth (CAKI-1 renal): 68.3% (inactive)
- growth (A498 renal): 55.4% (inactive)
- growth (CCRF-CEM leukemia): 89.5% (inactive)
- growth (MOLT-4 leukemia): 79.4% (inactive)

Structure (SMILES): COc1ccc(/C=C(\C#N)n2nnc3ccc(Cl)cc32)cc1
- growth (SK-MEL-2 melanoma): 62.9% (inactive)
- growth (EKVX NSCLC): 90% (inactive)
- growth (SN12C renal): 52.4% (inactive)
- growth (UO-31 renal): 50.2% (inactive)
- growth (TK-10 renal): 77.6% (inactive)
- growth (ACHN renal): 45.6% (inactive)
- growth (CAKI-1 renal): 46.3% (inactive)
- growth (A498 renal): 79.7% (inactive)
- growth (CCRF-CEM leukemia): 45.5% (inactive)
- growth (MOLT-4 leukemia): 83.7% (inactive)

Structure (SMILES): COc1cc(/C=C/C(=O)c2ccc(F)cc2)ccc1OCCCCOc1ccc(/C=C/C(=O)c2c(C)nc3ccccc3c2C)cc1OC
- growth (SK-MEL-2 melanoma): 50.5% (inactive)
- growth (EKVX NSCLC): 133% (inactive)
- growth (SN12C renal): 115% (inactive)
- growth (UO-31 renal): 86.8% (inactive)
- growth (TK-10 renal): 114% (inactive)
- growth (ACHN renal): 95.8% (inactive)
- growth (CAKI-1 renal): 80.6% (inactive)
- growth (A498 renal): 113% (inactive)
- growth (CCRF-CEM leukemia): 80.5% (inactive)
- growth (MOLT-4 leukemia): 67% (inactive)

Structure (SMILES): CCC(C)N(CCNc1cc(OC)cc2cccnc12)CC(C)C (stereo not given)
- growth (SK-MEL-2 melanoma): 110% (inactive)
- growth (EKVX NSCLC): 95.5% (inactive)
- growth (SN12C renal): 101% (inactive)
- growth (UO-31 renal): 67.2% (inactive)
- growth (TK-10 renal): 101% (inactive)
- growth (ACHN renal): 85.6% (inactive)
- growth (CAKI-1 renal): 94.1% (inactive)
- growth (A498 renal): 92.8% (inactive)
- growth (CCRF-CEM leukemia): 90.9% (inactive)
- growth (MOLT-4 leukemia): 87.4% (inactive)

Structure (SMILES): C=CCN=c1sc2c(n1NC(=O)c1cc3ccc1CCc1ccc(cc1)CC3)C(=O)c1ccccc1C2=O
- growth (SK-MEL-2 melanoma): -17.3% (active)
- growth (EKVX NSCLC): -20.2% (active)
- growth (SN12C renal): -96.6% (active)
- growth (UO-31 renal): -35.2% (active)
- growth (TK-10 renal): 58.3% (inactive)
- growth (ACHN renal): -95.3% (active)
- growth (CAKI-1 renal): 20.3% (inactive)
- growth (A498 renal): 56% (inactive)
- growth (CCRF-CEM leukemia): -3.65% (active)
- growth (MOLT-4 leukemia): -15.5% (active)

Structure (SMILES): CC(=O)Oc1ccc(N2C(=O)C(Cl)=C(Nc3cccc(C(F)(F)F)c3)C2=O)cc1
- growth (SK-MEL-2 melanoma): 88% (inactive)
- growth (EKVX NSCLC): 103% (inactive)
- growth (SN12C renal): 93% (inactive)
- growth (UO-31 renal): 84.2% (inactive)
- growth (TK-10 renal): 94.9% (inactive)
- growth (ACHN renal): 95% (inactive)
- growth (CAKI-1 renal): 92% (inactive)
- growth (A498 renal): 92% (inactive)
- growth (CCRF-CEM leukemia): 77.4% (inactive)
- growth (MOLT-4 leukemia): 85.9% (inactive)

Structure (SMILES): C=CC[Se]C(=O)Cc1c(C)n(C(=O)c2ccc(Cl)cc2)c2ccc(OC)cc12
- growth (SK-MEL-2 melanoma): 8.51% (active)
- growth (EKVX NSCLC): -62.6% (active)
- growth (SN12C renal): -30.4% (active)
- growth (UO-31 renal): -80% (active)
- growth (TK-10 renal): -33.5% (active)
- growth (ACHN renal): -61% (active)
- growth (CAKI-1 renal): -59.3% (active)
- growth (A498 renal): -28.1% (active)
- growth (CCRF-CEM leukemia): 10.5% (inactive)
- growth (MOLT-4 leukemia): 5.11% (active)

Structure (SMILES): O=S(=O)(c1ccccc1)n1cc2c(c1)-c1nc(Nc3ncccn3)sc1CC2
- growth (SK-MEL-2 melanoma): 65.2% (inactive)
- growth (EKVX NSCLC): 72.4% (inactive)
- growth (SN12C renal): 57.2% (inactive)
- growth (UO-31 renal): 41.3% (inactive)
- growth (TK-10 renal): 64.3% (inactive)
- growth (ACHN renal): 22.9% (inactive)
- growth (CAKI-1 renal): 66.8% (inactive)
- growth (A498 renal): 43.7% (inactive)
- growth (CCRF-CEM leukemia): 73.1% (inactive)
- growth (MOLT-4 leukemia): 83.7% (inactive)

Structure (SMILES): CS(=O)(=O)Nc1cc(-c2ccc3ncnc(Nc4ccc5c(cnn5Cc5cccc(F)c5)c4)c3c2)cnc1Cl
- growth (SK-MEL-2 melanoma): -42% (active)
- growth (EKVX NSCLC): 4.57% (active)
- growth (SN12C renal): 3.84% (active)
- growth (UO-31 renal): 15.7% (inactive)
- growth (TK-10 renal): -15.9% (active)
- growth (ACHN renal): 18.4% (inactive)
- growth (CAKI-1 renal): -27.9% (active)
- growth (A498 renal): -48.7% (active)
- growth (CCRF-CEM leukemia): 12.7% (inactive)
- growth (MOLT-4 leukemia): -10% (active)

Structure (SMILES): COC(=O)CC[C@@H]1O[C@@H](c2cccc(C(F)(F)F)c2)[C@@H](O)[C@H]1O
- growth (SK-MEL-2 melanoma): 103% (inactive)
- growth (EKVX NSCLC): 97.7% (inactive)
- growth (SN12C renal): 106% (inactive)
- growth (UO-31 renal): 92.9% (inactive)
- growth (TK-10 renal): 98.9% (inactive)
- growth (ACHN renal): 103% (inactive)
- growth (CAKI-1 renal): 94% (inactive)
- growth (A498 renal): 106% (inactive)
- growth (CCRF-CEM leukemia): 109% (inactive)
- growth (MOLT-4 leukemia): 104% (inactive)

Structure (SMILES): CCN1C(=S)N(c2ccccc2)C2C1NN=c1s/c(=C3\C(=O)N(C(C)C)c4ccccc43)c(=O)n12 (stereo not given)
- growth (SK-MEL-2 melanoma): 107% (inactive)
- growth (EKVX NSCLC): 101% (inactive)
- growth (SN12C renal): 55.1% (inactive)
- growth (UO-31 renal): 80.5% (inactive)
- growth (TK-10 renal): 86.6% (inactive)
- growth (ACHN renal): 80% (inactive)
- growth (CAKI-1 renal): 76.2% (inactive)
- growth (A498 renal): 97.5% (inactive)
- growth (CCRF-CEM leukemia): 93.1% (inactive)
- growth (MOLT-4 leukemia): 91.1% (inactive)

Structure (SMILES): COC(=O)c1nc(-c2ccccc2)oc1S(=O)(=O)Cc1ccccc1
- growth (SK-MEL-2 melanoma): 80.2% (inactive)
- growth (EKVX NSCLC): 119% (inactive)
- growth (SN12C renal): 93.5% (inactive)
- growth (UO-31 renal): 72.9% (inactive)
- growth (TK-10 renal): 5.41% (active)
- growth (ACHN renal): -35% (active)
- growth (CAKI-1 renal): 8.14% (active)
- growth (A498 renal): 98.1% (inactive)
- growth (CCRF-CEM leukemia): -6.08% (active)
- growth (MOLT-4 leukemia): -9.29% (active)

Structure (SMILES): CSc1oc(C)nc1[P+](c1ccccc1)(c1ccccc1)c1ccccc1
- growth (SK-MEL-2 melanoma): 84.4% (inactive)
- growth (EKVX NSCLC): 73.8% (inactive)
- growth (SN12C renal): 82.2% (inactive)
- growth (UO-31 renal): 102% (inactive)
- growth (TK-10 renal): 88.2% (inactive)
- growth (ACHN renal): 97.6% (inactive)
- growth (CAKI-1 renal): 88% (inactive)
- growth (A498 renal): 64.5% (inactive)
- growth (CCRF-CEM leukemia): 51.8% (inactive)
- growth (MOLT-4 leukemia): 68% (inactive)

Structure (SMILES): Fc1cnccc1C1CC(c2ccc(N3CCNCC3)cc2)=NN1 (stereo not given)
- growth (SK-MEL-2 melanoma): 92.7% (inactive)
- growth (EKVX NSCLC): 91% (inactive)
- growth (SN12C renal): 89.6% (inactive)
- growth (UO-31 renal): 77.2% (inactive)
- growth (TK-10 renal): 123% (inactive)
- growth (ACHN renal): 99.9% (inactive)
- growth (CAKI-1 renal): 80.6% (inactive)
- growth (A498 renal): 97.2% (inactive)
- growth (CCRF-CEM leukemia): 80.8% (inactive)
- growth (MOLT-4 leukemia): 74.2% (inactive)
